# Assay results from PubChem BioAssay (Tox21).
# Unmarked numbers belong to inactive results. Activity calls are given as the source filed them. The call rests on the fitted dose curve.
# Molecular target: Thyrotropin-releasing hormone receptor (Homo sapiens) (UniProt P34981)
# Test: qHTS assay to identify small molecule agonists of the thyrotropin-releasing hormone receptor (TRHR) signaling pathway (AID 1346891);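 further: HEK293 cells expressing TRHR with calcium dye readout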
# Conditions: TRHR-HEK293 calcium fluorescence, agonist mode; series mostly up to 57.6 µM
# Description: National Center for Advancing Translational Sciences [NCATS] NIH Chemical Genomics Center [NCGC] U.S. Environmental Protection Agency [EPA] National Institutes of Environmental Health Sciences [NIEHS] National Toxicology Program [NTP] Assay overview: Thyrotropin-releasing hormone (TRH) receptor (TRHR) is a G-protein-coupled receptor which binds the tripeptide thyrotropin releasing hormone. TRHR is found in the brain and, when bound by TRH, acts (through phospholipase C) to increase intracellular inositol trisphosphate. It plays a crucial role in the anterior pituitary where it controls the synthesis and secretion of thyroid stimulating hormone and prolactin. The TRHR-Hek293 assay is a cell-based assay, and it has the potential to screen G protein-coupled receptors. A compound/drug can either activate (agonist) or suppress (antagonist) GPCRs that can be monitored by levels of intracellular calcium. Using this assay, the Tox21 10K compound library was screened to identify potential TRHR agonists.
# Assay Protocol Summary: The TRHR-Hek293 cells were dispensed at 1500cells/4uL/well in 1536-well black-clear bottom plates using a Multidrop dispenser. After the assay plates were incubated at a 37 C/5% CO2 incubator for 18 hours, 4 uL of Dye-Loading Solution was added to each well. The plates were incubated at 37 C for 2 hours. For agonist mode, 23 nL of compounds dissolved in DMSO, positive controls or DMSO only was transferred to the assay plate by a pin tool. The fluorescence intensity in the plates was measured using FDSS 7000EX kinetic plate reader for 3 min at 1 sec intervals. Each test compound was measured at 15 concentrations and in triplicates.
# On the % scale 0 is the no-effect control and ±100 the full control effect.
# Chain of Thyrotropin-releasing hormone receptor (Homo sapiens) (P34981 whole entry, looked up): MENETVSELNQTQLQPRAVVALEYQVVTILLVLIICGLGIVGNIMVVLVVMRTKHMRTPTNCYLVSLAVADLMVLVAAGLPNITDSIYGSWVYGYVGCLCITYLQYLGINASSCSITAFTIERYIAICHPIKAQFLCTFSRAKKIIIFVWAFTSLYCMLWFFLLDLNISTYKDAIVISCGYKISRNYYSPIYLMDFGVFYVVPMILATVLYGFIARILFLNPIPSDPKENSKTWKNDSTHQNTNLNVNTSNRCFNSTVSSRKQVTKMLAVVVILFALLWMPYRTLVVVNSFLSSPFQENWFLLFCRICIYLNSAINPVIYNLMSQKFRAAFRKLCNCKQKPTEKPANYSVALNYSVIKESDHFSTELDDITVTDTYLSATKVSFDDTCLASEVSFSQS
SMILES,outcome,activation
CCC(C)n1ncn(-c2ccc(N3CCN(c4ccc(OC[C@H]5CO[C@](Cn6cncn6)(c6ccc(Cl)cc6Cl)O5)cc4)CC3)cc2)c1=O (stereo not given in full),inactive,–
C=C(CC)C(=O)c1ccc(OCC(=O)O)c(Cl)c1Cl,inactive,–
CCC(CC)(CC(=O)Nc1cccc(/C=C/c2nc(C3CCC3)cs2)c1)C(=O)O,inactive,–
O=S(=O)(O)c1ccccc1/C=C/c1ccc(-c2ccc(/C=C/c3ccccc3S(=O)(=O)O)cc2)cc1,inactive,–
CCN(CC)c1ccc2c(-c3ccc(S(=O)(=O)O)cc3S(=O)(=O)[O-])c3ccc(=[N+](CC)CC)cc-3oc2c1,inactive,–
C[C@@H](O)[C@H](N)C(=O)O,–,0.352% [at 11.8 µM]
CCCCCCCC,inactive,–
c1cnccn1,inactive,–
C[C@H]1NCc2cc(-c3ccc4c(=O)c(C(=O)O)cn(C5CC5)c4c3OC(F)F)ccc21,–,0.004% [at 11.8 µM]
NC(=O)c1cccc([N+](=O)[O-])c1,inactive,–
C=CCCC(=O)/C=C/C1C(C)=CCCC1(C)C (stereo not given),inactive,–
Cc1ccc(C(C)C)cc2c(C)ccc1-2,inactive,–
CCC(=O)OC(=O)CC,inactive,–
O=c1c(O)c(-c2ccc(O)cc2O)oc2cc(O)cc(O)c12,inactive,–
Clc1sc(Cl)c(Cl)c1Cl,inactive,–
C#CC1(O)CC[C@H]2[C@@H]3CCC4=CCCC[C@@H]4[C@H]3CC[C@@]21C (stereo not given in full),inactive,–
CC(=O)c1ccc(C(C)=O)cc1,inactive,–
Cc1cc(C(C)(C)C)c(O)c(C)c1Cn1c(=O)n(Cc2c(C)cc(C(C)(C)C)c(O)c2C)c(=O)n(Cc2c(C)cc(C(C)(C)C)c(O)c2C)c1=O,inactive,–
CC1(C)CCC[C@]2(C)[C@H]3CC(=O)O[C@]3(C)CC[C@@H]12,inactive,–
Oc1ccccc1O,inactive,–

SMILES,outcome,activation
CCCCCCCCCCOC(=O)c1ccccc1C(=O)OCCCCCCCC,inactive,–
CC(N=C(NC#N)Nc1ccncc1)C(C)(C)C (stereo not given),inactive,–
CCCCCCCCCCCCOCCOCCOCCOCCOCCOCCOCCOCCOCCO,inactive,–
Oc1c(I)cc(Cl)c2cccnc12,inactive,–
COc1cc(S(=O)(=O)O)c(C)cc1N=Nc1c(O)ccc2cc(S(=O)(=O)O)ccc12,inactive,–
Cc1c(N)cccc1C(F)(F)F,inactive,–
CN(C)c1ccc(C(=C2C=CC(=[N+](C)C)C=C2)c2ccc(N(C)C)cc2)cc1,inactive,–
CCC(COC(=O)CCS)(COC(=O)CCS)COC(=O)CCS,inactive,–
CN1CCN(Cc2cc(-c3ccc4[nH]c(=O)oc4c3)co2)[C@@H](c2ccc(F)cc2)C1,inactive,–
CCn1c2ccccc2c2cc([N+](=O)[O-])ccc21,inactive,–
CCCCCCC1CCCC(=O)O1 (stereo not given),inactive,–
CC(C)CCCCCOC(=O)CCS,inactive,–
CCc1cccc(CC)c1NC(=O)CN(CC(=O)O)CC(=O)O,inactive,–
Nc1nc(N)nc(-c2cc(Cl)ccc2Cl)n1,inactive,–
CCOc1ccc2ccccc2c1C(=O)N[C@@H]1C(=O)N2[C@@H]1SC(C)(C)[C@@H]2C(=O)O,inactive,–
COc1cc(C)ccc1O,inactive,–
CCCCCCCCCCCC(=O)OCC(C)OC(=O)CCCCC(=O)O (stereo not given),inactive,–
Cc1cc(C(C#N)c2ccc(Cl)cc2)c(Cl)cc1NC(=O)c1cc(I)cc(I)c1O (stereo not given),inactive,–
Cc1ccc(C)cc1,inactive,–
O=C(/C=C/c1ccccc1)OC/C=C/c1ccccc1,inactive,–
